The list is not random: actives were taken first. Their share in the collection is about 1.1%.
HEK293 viab: cell viability loss counter-screen; HEK-293-SNCA-luc viability, GF-AFC fluorescence, 24 h; Potency, µM (doses to about 57.1 µM), usual class: cytotoxic; hit rate 0.12% among 150,000; AID 1671193; further: nearly all actives have a fitted effect of over 30% in size
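Cytotoxicity counterscreen: after 24 h compound treatment of genome-edited SNCA-luciferase HEK-293 cells, live-cell protease substrate GF-AFC read by fluorescence after 30 min; activity scaled between DMSO (0%) and medium-only (-100%), curves Hill-fitted.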
SNCA expr inh: inhibitors of alpha-synuclein (SNCA) gene expression; HEK-293 SNCA-luciferase knock-in, luminescence, 24 h; Potency, µM (top dose mostly 57.2 µM), most hits filed as inhibitors; hit rate 0.17% among 140,000; AID 1671194; further: nearly all actives have a fitted effect of over 45% in size
GPT2 inh: GPT2 alanine aminotransferase inhibition; Q8TD30; Recombinant GPT2, coupled pyruvate oxidase/HRP Amplex Red fluorescence; Potency, µM (series often up to 57.7 µM), most hits filed as inhibitors; hit rate 0.25% among 100,000; further: nearly all actives have a fitted effect of over 60% in size
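Fluorescence read-out: pyruvate from GPT2 turnover coupled to pyruvate oxidase, HRP and Amplex Red (0.2mM ThPP, 0.2U/mL PO and HRP, 50uM Amplex final). Substrates 250uM a-KG, 2mM L-alanine; enzyme 10ng/uL; 30 min RT.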
IP6K1 inhibitor: inhibitors of human IP6K1 | IP6K1 kinase, ADP-Glo luminescence, 2 h; hits give low values | hit rate 0.81% among 140,000 | activity change, % (series mostly up to about 58 µM) | AID 1645851; in the data active means activity change below about -25%
Target sequence (Q92551 whole entry, looked up): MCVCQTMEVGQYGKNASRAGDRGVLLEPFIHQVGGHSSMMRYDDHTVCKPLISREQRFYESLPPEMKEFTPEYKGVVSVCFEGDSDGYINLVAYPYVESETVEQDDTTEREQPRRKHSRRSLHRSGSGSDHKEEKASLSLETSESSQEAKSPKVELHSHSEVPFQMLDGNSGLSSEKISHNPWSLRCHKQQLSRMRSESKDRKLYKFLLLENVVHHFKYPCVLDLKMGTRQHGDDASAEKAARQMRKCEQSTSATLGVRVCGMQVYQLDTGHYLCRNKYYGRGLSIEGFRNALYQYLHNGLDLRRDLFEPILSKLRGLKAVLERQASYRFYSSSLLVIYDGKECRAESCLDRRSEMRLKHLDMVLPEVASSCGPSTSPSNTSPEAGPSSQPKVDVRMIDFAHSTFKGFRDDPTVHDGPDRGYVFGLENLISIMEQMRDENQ
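ADP-Glo luminescence measures ADP made by human IP6K1 during a 2 h RT reaction with ATP/IP6 (mix at 1.3 mM/130 uM); top library doses 57.5 and 19.1 uM final.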
Of the large screens only hits and unclear results are named; the others gave an inactive call; ! = not confirmed by another sample. Unless noted, the call rests on the fitted dose curve; in most records, active means well fitted curve in the direction sought with a large enough effect; inconclusive means small, poorly fitted or top-dose-only effect, or another doubt; inactive means no such curve, though single readings can be large; an effect the other way counts as inactive or inconclusive.

CC(C)c1ccccc1Cc1cc(C(=O)Nc2ccc(S(=O)(=O)c3ccccc3C(C)(C)C)cc2)c(O)c(O)c1O	GPT2 inh 27µM (no result: IP6K1 inhibitor)
O=C(NCc1ccc(F)cc1)c1ccc2nnc(-c3cc(C(F)(F)F)cc(C(F)(F)F)c3)n2c1	SNCA expr inh inconclusive
COc1ccc(NC(=O)Nc2cccc(-c3ccc(N4CCOCC4)nn3)c2)cc1	none
Cc1nc(N=Nc2ccc(S(=O)(=O)O)cc2S(=O)(=O)O)c(COP(=O)(O)O)c(C=O)c1O	none (no result: IP6K1 inhibitor)
COCCNC(=O)c1ccc2nnc(Cc3ccco3)n2c1	none
COc1ccc(-c2nn(-c3ccccc3C)c(OC(C)=O)c2-c2ccc(NC(C)=O)cc2)cc1OC	none
Cc1ccc(NC(=O)N2CCc3c(C(=O)NCCCN4CCCC4=O)cccc32)cc1	SNCA expr inh 2µM
O=c1cc(-c2ccc(O)c(O)c2)oc2cc(O)cc(O)c12	none (no result: IP6K1 inhibitor)
CCc1nnc(NC(=O)c2nc(S(=O)(=O)Cc3cccc(C)c3)ncc2Cl)s1	HEK293 viab 20µM, SNCA expr inh inconclusive (no result: GPT2 inh)
O=C(Cc1cccc(Cl)c1)NC1CCN(c2ccc3nnc(C4CC4)n3n2)C1 (stereo not given)	none (no result: HEK293 viab, SNCA expr inh, GPT2 inh)
C=CC(=O)Nc1cccc(Nc2nc(NC3CCC(N(C)C)CC3)nc3c2ncn3C(C)C)c1 (stereo not given)	HEK293 viab inconclusive, SNCA expr inh 3µM (no result: IP6K1 inhibitor)
Cc1ccc(-c2c(C(=O)CCl)n(CCCO)c3ncnc(N)c23)cc1	HEK293 viab 24µM, GPT2 inh inconclusive (no result: SNCA expr inh)
c1coc(-c2nc3ccncc3[nH]2)c1	GPT2 inh 32µM!
CC(=O)Oc1c(-c2ccc(NC(=O)c3ccco3)cc2)c(-c2cccc(C)c2)nn1-c1ccc(F)cc1	GPT2 inh 25µM
Cc1ccc(C(=O)N(CCCN)C(c2nc3cc(Cl)ccc3c(=O)n2Cc2ccccc2)C(C)C)cc1 (stereo not given)	HEK293 viab 30µM (no result: SNCA expr inh)
CC(C)N1C[C@H](O)C[C@H]1c1nnc2n1CCN(C(=O)c1ccsc1)C2	SNCA expr inh 25µM
CC(C)(C)Nc1nc2cc(Cl)c(Cl)cc2nc1S(C)(=O)=O	HEK293 viab 15µM (no result: SNCA expr inh)
O=C(c1ccc(-c2ncc3cnc(-c4cccc(F)c4)cn23)cc1)N1CCc2cccnc21	HEK293 viab 25µM, SNCA expr inh 28µM
COc1ccc(-c2[nH]nc3ncc(-c4cccnc4)nc23)cc1F	HEK293 viab inconclusive, SNCA expr inh 2.8µM
COCCNC[C@@H]1C=C(C)[C@H](Cc2nnc(-c3ccc(OC)cc3)o2)C[C@H]1C(C)C	HEK293 viab 32µM, SNCA expr inh inconclusive, GPT2 inh inconclusive
O=Cc1cccc(-c2ccc(C(=O)O)cn2)c1	none
NC[C@@H]1O[C@H](c2ccccc2)Cc2c1ccc(O)c2O	GPT2 inh 20µM (no result: IP6K1 inhibitor)
CCOc1ccc(Nc2nc(-c3ccccc3)no2)cc1	none
O=C(O)c1cccnc1	HEK293 viab 4.3µM!, SNCA expr inh 4.3µM!
NC(=O)c1ccc(-c2ncc3cnc(-c4cccc(F)c4)cn23)cc1	none
COCC(=O)n1nc(-c2ccco2)nc1NCc1ccccc1Cl	none (no result: GPT2 inh)
C=CCOc1c(OC)ccc2c1CN(CCOC)C(=O)CCN2CC(O)COc1ccc(OC)cc1 (stereo not given)	none (no result: HEK293 viab, SNCA expr inh, GPT2 inh)
CC(=O)Oc1c(-c2ccc(NC(=O)c3ccco3)cc2)c(-c2cccc(F)c2)nn1-c1ccc(C)cc1	GPT2 inh 28µM
CCOC(=O)[C@@H]1CN([S+](=O)([O-])Cc2ccccc2)[C@H]2c3cccc(F)c3O[C@@H]12	none (no result: HEK293 viab, SNCA expr inh, GPT2 inh)
C[C@@H](N)C(=O)N1CCC(n2nccc2NC(=O)Nc2cccc(F)c2)CC1	none
Cc1ccc(C)c(N2CCN(S(=O)(=O)c3cnc(N)nc3)CC2)c1	none (no result: GPT2 inh)
Cc1cc(NC(=O)c2ccc3c(c2)N(C)C2CCCCN2C3=O)ccc1Cl (stereo not given)	none
Cc1oc(-c2ccccc2Cl)nc1CS(=O)CC(=O)N1CCN(c2cccc(C(F)(F)F)c2)CC1 (stereo not given)	HEK293 viab inconclusive, SNCA expr inh 13µM (no result: GPT2 inh)
CCCN(C(=O)c1cc2c(=O)n(CC)c3ccccc3c2s1)c1ccccc1F	none (no result: GPT2 inh)
COCCNC(=O)c1nc(-c2ccc(Cl)cc2)c2ccccn12	none
Cc1nn2c(c1-c1ccccc1[S+](C)(=O)[O-])N(CCC(C)C)CCC2	HEK293 viab inconclusive, SNCA expr inh 3.2µM
CCCNc1cc(N2CCC(CCC(=O)O)CC2)ncn1	SNCA expr inh 1.1µM
COc1ccc(OC)c(NC(=O)CSc2c3c(nc4ccccc24)CCCC3)c1	HEK293 viab inconclusive, SNCA expr inh 22µM (no result: GPT2 inh)
Cc1nn2c(c1-c1ccccc1[S+](C)(=O)[O-])N(Cc1ccc(C(=O)O)s1)CCC2	HEK293 viab inconclusive, SNCA expr inh 4µM
Cc1nn(-c2ccccc2)c2c1C(C)N(C1CN(C(=O)Nc3ccccc3F)C1)C2=O (stereo not given)	none (no result: HEK293 viab, SNCA expr inh, GPT2 inh)
N#Cc1ccc(Nc2nc(-c3ccc(O)cc3O)cs2)cc1C(F)(F)F	HEK293 viab 12µM (no result: SNCA expr inh)
O=C1c2c(O)cc(O)cc2OC(c2ccc(O)c(O)c2)C1O (stereo not given)	GPT2 inh inconclusive (no result: IP6K1 inhibitor)
CCC(C)S(=O)(=O)c1oc(-c2cccs2)nc1S(=O)(=O)c1ccccc1 (stereo not given)	HEK293 viab 2.8µM, SNCA expr inh inconclusive (no result: GPT2 inh)
CC1OC2OC3C(OCC(O)C3O)OC(=O)C34CCC(C)(C)CC3C3=CCC5C6(C)CC(O)C(OC7OC(CO)C(O)C(O)C7OC7OCC(OC(=O)CC(C)(O)CC(=O)OC1C(OC1OCC(O)C(O)C1O)C2O)C(O)C7O)C(C)(CO)C6CCC5(C)C3(C)CC4O (stereo not given)	HEK293 viab 5.2µM (no result: SNCA expr inh)
O=C(NCc1ccc2c(c1)CCN2C(=O)c1ccncc1)c1ccccc1Br	none (no result: GPT2 inh)
CC(=O)Nc1ccc(NC(=O)c2nc(S(=O)(=O)Cc3ccc(F)cc3)ncc2Cl)cc1	HEK293 viab 7.9µM, SNCA expr inh inconclusive (no result: GPT2 inh)
O=C(Nc1ncc(-c2cc(C(F)F)nn2-c2c(Cl)cccc2Cl)s1)C1CC1	HEK293 viab inconclusive, SNCA expr inh inconclusive, GPT2 inh inconclusive
C=CC(=O)Nc1ccc(CN2C(=O)N(c3cc(OC)cc(OC)c3)Cc3cnc(Nc4ccc(N5CCN(C)CC5)cc4)nc32)cc1	HEK293 viab 19µM (no result: SNCA expr inh)

Assay outcomes as filed in PubChem BioAssay.
